Source: PubChem
A selection: hits, their analogues and other compounds. The true share with any hit is near 0.92%.
RPL19A-GFP yeast = alters RPL19A-GFP fluorescence in TOR pathway yeast screen | S. cerevisiae RPL19A-GFP strain, flow cytometry, 3 h; active compounds read low | percent response vs DMSO, % at 10 µM | 330,000 compounds, 0.3% hits;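 active means percent response vs DMSO below 50%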;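 further: median channel GFP fluorescence of the barcoded RPL19A-GFP strain; ratio of sample median GFP to plate DMSO average so 100% = DMSO; lower means less RPL19A-GFP as with rapamycin TOR inhibition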
MEP2-GFP yeast = modulators of TOR pathway MEP2-GFP in S. cerevisiae; S. cerevisiae MEP2-GFP strain, flow cytometry GFP, 3 h; 100% = DMSO control level; GFP response vs DMSO, % at 10 µM; 330,000 compounds, 0.51% hits; AID 2016;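 active means GFP response versus DMSO above a set limit, roughly screen mean plus 3 SD, cut at about 180% in these data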;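 further: median GFP fluorescence of the barcode-gated MEP2-GFP cells per well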
CIT2-GFP yeast = alters CIT2-GFP fluorescence in TOR pathway yeast screen | S. cerevisiae CIT2-GFP strain, flow cytometry, 3 h; 100 means same as DMSO wells | GFP response vs DMSO, % at 10 µM | 320,000 compounds, 0.065% hits | AID 2029;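 active means GFP response relative to DMSO above a set limit, near the screen mean plus 3 SD, cut at about 150% in these data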;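 further: ratio of well median GFP fluorescence to mean of DMSO wells on the plate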
AGP1 TOR yeast = modulators of TOR pathway AGP1-GFP in S. cerevisiae | S. cerevisiae AGP1-GFP multiplex flow cytometry, 3 h; GFP as percent of DMSO wells | GFP response vs DMSO, % at 10 µM | 320,000 compounds, 0.02% hits | AID 2066;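 active means GFP response relative to DMSO above a set limit, near screen average plus 3 SD, cut at about 150% in these data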;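 further: median GFP channel fluorescence of the gated AGP1 strain per well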
LAP4-GFP MLPCN = alters LAP4-GFP fluorescence in TOR pathway yeast screen; GFP response vs DMSO, % at 10 µM; 320,000 compounds, 0.34% hits; AID 2023; S. cerevisiae LAP4-GFP multiplex, flow cytometry GFP, 3 h; median GFP as percent of DMSO wells;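 active means GFP response vs DMSO above a set limit, about the screen mean plus 3 SD, cut at about 150% in these data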
LAP4-GFP pick2 = second confirmation of modulators of TOR reporter LAP4-GFP in yeast; 590 compounds, 20% hits; GFP response vs DMSO, % at 10 µM; shares compounds with LAP4-GFP MLPCN; AID 2621; S. cerevisiae LAP4-GFP strain, flow cytometry GFP, 3 h;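 active means GFP signal as percent of the solvent control above about 150%, meaning raised reporter expression, limit read from the data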;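 further: ratio of well median GFP fluorescence to plate DMSO mean so 100% = DMSO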
MEP2-GFP pick2 = second confirmation of modulators of TOR reporter MEP2-GFP in yeast; shares compounds with LAP4-GFP MLPCN; S. cerevisiae MEP2-GFP strain, flow cytometry GFP, 3 h; GFP response vs DMSO, % at 10 µM; 590 compounds, 10% hits;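 active means GFP signal above 150% of the solvent control wells, that is a rise of more than half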;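 further: median channel GFP fluorescence of all gated yeast cells per well; ratio of median GFP to plate DMSO average so 100% = DMSO level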
RPL19A GFP CP2 = second confirmation of modulators of TOR reporter RPL19A-GFP in yeast; shares compounds with LAP4-GFP MLPCN; S. cerevisiae RPL19A-GFP strain, flow cytometry GFP, 3 h; active compounds read low; 100% means same as DMSO wells; GFP response vs DMSO, % at 10 µM; 590 compounds, 3% hits;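 active means under 65% GFP response relative to DMSO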;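 further: median GFP channel fluorescence per well over the all cells gate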
CIT2-GFP pick2 = second confirmation of modulators of TOR reporter CIT2-GFP in yeast. GFP response vs DMSO, % at 10 µM. shares compounds with LAP4-GFP MLPCN. 590 compounds, 8% hits. S. cerevisiae CIT2-GFP strain, flow cytometry GFP, 3 h; DMSO control wells read 100%. AID 2624;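 active means GFP response vs DMSO above about 150%, limit read from the data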;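 further: median green fluorescence per well over all gated yeast cells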
AGP1-GFP pick2 = second confirmation of modulators of TOR reporter AGP1-GFP in yeast; 590 tested, under 10 active; percent response vs DMSO, % at 10 µM; S. cerevisiae AGP1-GFP strain, flow cytometry GFP, 3 h; shares compounds with LAP4-GFP MLPCN; AID 2643;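 active means over 150 percent of DMSO response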;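 further: median GFP channel fluorescence over all cells without mother daughter split; sample median GFP divided by mean DMSO control so 100% equals DMSO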
s288c autofluor = counter-screen for compound autofluorescence in yeast s288c cells; shares compounds with LAP4-GFP MLPCN; S. cerevisiae s288c, 520 nm autofluorescence, flow cytometry, 3 h; active compounds read high; zero means same as solvent-only cells; fluorescence change (kMESF span) at 33 µM; 610 tested, under 10 active; AID 2757;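 active means fluorescence span over the dose series, or activity score, above about 33, limit read from the data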
Yeast autofl DR = yeast s288c autofluorescence artifact in dose response. shares compounds with LAP4-GFP MLPCN. S. cerevisiae s288c parental, compound autofluorescence, flow cytometry, 3 h. fluorescence change (span) at 33 µM. 110 tested, under 10 active;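 active means fluorescence change span, or the activity score built from it, above 25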
TORC1 bypass = wildtype yeast growth loss with TORC1 bypass cells unaffected; growth rating (0-3) at 30 µM; AID 504456; 120 tested, under 10 active; shares compounds with LAP4-GFP MLPCN; S. cerevisiae BY4741 spot growth rating, 48-72 h; active compounds read low;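 active means growth rating at most 1 for wild type yeast while the TORC1 bypass strain still grows fully, rated 3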
* = called active by the depositor; ? = inconclusive; . = not tested or not shown; [ ] = another dose, or the depositor's remark.

SMILES	RPL19A-GFP yeast	MEP2-GFP yeast	CIT2-GFP yeast	AGP1 TOR yeast	LAP4-GFP MLPCN	LAP4-GFP pick2	MEP2-GFP pick2	RPL19A GFP CP2	CIT2-GFP pick2	AGP1-GFP pick2	s288c autofluor	others
Cc1ccc2c(c1)N(CCCC(=O)Nc1cccc(C(F)(F)F)c1)C(=O)CO2	60	111	98	15	86	102	110	99	100	98	.
Cc1[nH][nH]c(=O)c1C(c1ccccc1[N+](=O)[O-])C(C#N)C#N (stereo not given)	102	119	102	104	106	.	.	.	.	.	.
COC(=O)c1cn(C(=O)c2ccc(C)c(C)c2)c2ccccc12	88	86	78	91	151*	98	100	98	100	100	.
Nc1ccccc1C#CC(=O)c1ccccc1	85	118	96	121	228*	179*	143	86	121	131	0.5
COCCCNC(=O)c1cc2c(-c3ccc(Cl)cc3)nn(C)c2s1	100	102	97	100	101	.	.	.	.	.	.
Cc1cc(=O)c(C(=O)O)nn1-c1ccccc1C(F)(F)F	107	106	105	109	96	.	.	.	.	.	.
COc1ccc(NC(=O)CCCc2nnc3n(C)c(=O)c4sccc4n23)cc1	100	98	109	103	97	.	.	.	.	.	.
CCOc1ccc(C(Nc2cccnc2)c2cc(Cl)c3cccnc3c2O)cc1 (stereo not given)	70	93	70	75	224*	.	.	.	.	.	1.3
CCCN1CCN(C(=O)c2cn(CC(C)C)c(=O)c3cc(OC)c(OC)cc23)CC1	87	110	82	77	89	.	.	.	.	.	.
CC1=CC(=O)c2ccccc2C1=O	100	94	88	87	99	.	.	.	.	.	.
Cn1c(Cl)cnc1C1CC(=O)c2cc(Cl)ccc2O1 (stereo not given)	93	100	93	98	210*	100	100	98	96	96	.
COc1ccccc1N1CCN(C(=O)CCc2nnc3ccc(N4CCCC4)nn23)CC1	96	103	109	100	95	.	.	.	.	.	.
O=C(Oc1ccnc2cc(Cl)ccc12)N1CCCCCC1	88	422*	79	185*	135	.	.	.	.	.	0.2	Yeast autofl DR=0.26;TORC1 bypass=3
COc1ccc(/C=C/C(=O)c2cc(Br)ccc2O)cc1OC	93	112	107	88	128	.	.	.	.	.	.
CCCNc1nc(-c2cc(C(=O)Nc3ccccc3)on2)cc(C(C)C)n1	98	107	98	92	115	100	100	94	96	104	.
CCCOc1c(Br)cc(C(=O)OCC(=O)NC(=O)c2cccn2C)cc1OC	101	101	99	100	96	.	.	.	.	.	.
COc1ccccc1C(=O)Nc1ccc(Br)c2cccnc12	103	103	106	100	87	.	.	.	.	.	.
CC(OC(=O)/C=C/c1ccccc1)C(=O)N1CCc2ccccc21 (stereo not given)	100	98	89	103	110	.	.	.	.	.	.
CNc1nc(N)c([N+](=O)[O-])c(Nc2ccc(OC)cc2)n1	.	.	.	.	.	.	.	.	.	.	.	Yeast autofl DR=0.26;TORC1 bypass=3
CC(=O)N(C1=C(Cl)C(=O)c2ccccc2C1=O)C1CCCCC1	8.2*	69	68	8	45	.	.	.	.	.	7.1
COc1cc(C=C2C(=O)c3ccccc3C2=O)cc(OC)c1OC	100	90	89	89	121	105	103	93	96	103	0.2
O=C1CSc2ccc(S(=O)(=O)CCC(=O)NC3CCCCC3)cc2N1	96	125	123	127	138	.	.	.	.	.	.
O=C1ON=C(c2ccccc2)/C1=C\c1ccco1	74	105	67	72	219*	.	.	.	.	.	1.6	Yeast autofl DR=0.89;TORC1 bypass=3
CNC(=O)N(O)C1N(/N=C/c2c(F)cccc2Cl)C(=S)SC1(C)C (stereo not given)	56	244*[may fluoresce violet]	?	15	72	.	.	.	.	.	.
CCOc1ccc(-c2nc(CS(=O)(=O)CC(=O)NCc3ccc(F)cc3)c(C)o2)cc1	86	177*	138	138	181*	102	101	97	102	101	.
SMILES	RPL19A-GFP yeast	MEP2-GFP yeast	CIT2-GFP yeast	AGP1 TOR yeast	LAP4-GFP MLPCN	LAP4-GFP pick2	MEP2-GFP pick2	RPL19A GFP CP2	CIT2-GFP pick2	AGP1-GFP pick2	s288c autofluor	others
O=C(COC(=O)/C=C/c1cccc(F)c1)NC(=O)NC1CCCC1	76	87	87	99	164*	104	103	99	103	98	.
CC(NC(=O)c1ccccc1F)C12CC3CC(CC(C3)C1)C2 (stereo not given)	94	88	90	80	158*	107	97	98	94	94	.
Cc1ccc(/C=C/C(=O)c2ccc([N+](=O)[O-])o2)cc1	99	97	87	88	176*	.	.	.	.	.	1.9
CCOC(=O)N1CCN(C(=O)CSC2=NS(=O)(=O)c3ccccc3N2)CC1	107	109	117	110	109	.	.	.	.	.	.
CCOC(=O)C1(C)/C(=N/Nc2ccc(Cl)cc2)C(=O)C(=O)N1c1ccccc1 (stereo not given)	101	103	100	102	97	.	.	.	.	.	.
CCOC(=O)C1=C(COC(=O)CNC(=O)c2ccc(C)cc2)NC(=O)NC1C (stereo not given)	62	87	85	88	82	98	98	99	104	101	.
COc1ccc(C(=O)c2ccccc2)c(OCC(=O)NC2CC2)c1	61	135	90	73	120	107	95	94	97	91	.
